# Efflux pump inh = blocks antifungal efflux pumps in multiplex yeast assay; S. cerevisiae Candida pump triplex, Nile Red efflux; inhibition, % at 10 µM; 330,000 tested, 0.44% active; AID 485275;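 active means plate passing quality check with inhibition over a set limit, or well fluorescence over plate mean plus 4 SD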;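 further: Nile Red retained in pooled yeast measured as flow cytometry median fluorescence; higher means more Nile Red kept so more efflux inhibition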
# Mot1-301 SUMO = blocks SUMOylation pathway, rescuing yeast Mot1-301 growth | S. cerevisiae Mot1-301 growth rescue, ATP luminescence, 38.5C; percent above DMSO median, 100 means doubled | growth rescue, % at 18.8 µM | AID 2716 | 320,000 tested, 1% active;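 active means every valid replicate shows activation above 250% relative to neutral control wells; inactive means the rest, any valid replicate at or below 250%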
# sPLA2-III inh = Blocks human group III sPLA2 activity | Q9NZ20 | QFRET BODIPY PC-A2 liposome hydrolysis, fluorescence | inhibition, % at 12.2 µM | 370,000 tested, 0.56% active;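 active means inhibition above mean plus 3 SD of compounds lying within the high and low control bounds, cut at about 19% in these data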
# Target sequence (Q9NZ20 whole entry, looked up): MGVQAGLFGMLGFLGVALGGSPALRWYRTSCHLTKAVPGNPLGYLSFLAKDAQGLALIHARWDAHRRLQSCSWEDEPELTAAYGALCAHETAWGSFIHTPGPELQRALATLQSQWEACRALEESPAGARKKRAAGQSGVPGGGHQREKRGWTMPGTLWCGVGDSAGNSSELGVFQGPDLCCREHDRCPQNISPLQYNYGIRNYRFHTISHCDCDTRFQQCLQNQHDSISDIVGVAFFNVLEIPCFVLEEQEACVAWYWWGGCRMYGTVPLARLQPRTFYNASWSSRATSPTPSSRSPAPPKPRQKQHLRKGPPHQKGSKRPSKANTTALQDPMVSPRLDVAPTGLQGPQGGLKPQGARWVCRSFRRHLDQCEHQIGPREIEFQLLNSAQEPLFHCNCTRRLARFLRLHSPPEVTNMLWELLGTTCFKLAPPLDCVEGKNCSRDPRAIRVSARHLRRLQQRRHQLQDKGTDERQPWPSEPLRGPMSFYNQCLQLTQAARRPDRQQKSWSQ
# SKN-1 inh = inhibitors of C. elegans SKN-1 | C. elegans VP596 Pgst-4::GFP/RFP ratio, acrylamide-induced, 24 h | inhibition, % at 21.8 µM | 360,000 tested, 0.49% active | AID 624304;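 active means interference check ratio from 0.5 to 1.5 plus GFP to RFP signal ratio inhibition reaching or exceeding a fixed threshold, cut at about 30% in these data, passing the limit was not always enough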
# sPLA2 confirm = human GIII-sPLA2 inhibition, confirmation | shares compounds with sPLA2-III inh | recombinant hGIII-sPLA2, BODIPY PC-A2 QFRET fluorescence | inhibition, % at 12.2 µM | 2,000 tested, 34% active | AID 743280;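 active means mean inhibition across triplicates above the hit cutoff set in the earlier primary screen, cut at about 19% in these data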
# 535nm interf = counter-screen for HGIII-sPLA2 inhibitors: 535nm fluorescence interference | BODIPY FL product fluorescence interference, QFRET | inhibition, % at 12.2 µM | shares compounds with sPLA2-III inh | 2,000 tested, 8.5% active | AID 743282;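 active means average inhibition above the solvent-only control mean plus 3 SD, cut at about 6% in these data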
# 535nm interf DR = 535nm optical interference dose response, HGIII-sPLA2 counter-screen | shares compounds with sPLA2-III inh | BODIPY FL product fluorescence interference, cell-free | IC50, µM | 240 tested, under 10 active;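 active means IC50 at or below 10 µM; inactive means IC50 above 10 µM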
# Numbers stand for hits; n = inactive; x = no result shown. A selection: hits, their analogues and other compounds. The true share with any hit is near 2.2%.
SMILES,Efflux pump inh,Mot1-301 SUMO,sPLA2-III inh,SKN-1 inh,sPLA2 confirm,535nm interf,others
CN(Cc1ccccc1F)C(=O)CN1C(=O)NC2(CCc3ccccc32)C1=O (configuration not stated),x,x,n,n,x,x,
COC(=O)C1=C(C)N(C)C(=NCC2CC2)NC1c1cccc(Cl)c1 (configuration not stated),x,x,n,x,x,x,
CCN(CC)C(=O)/C(=C/c1ccc2c(c1)OCO2)NC(=O)c1ccc(Br)cc1,n,n,20,n,n,n,
CC(C)C(=O)Oc1ccc(CO)cc1[C@H](CCN(C(C)C)C(C)C)c1ccccc1,x,x,n,x,x,x,
CCCCN(CCCC)C(=S)NC(=O)c1ccccc1Cl,n,n,30,n,n,n,
CCC(C)NC(=O)Cn1cc(S(=O)(=O)N2CCN(c3ccccc3F)CC2)c2ccccc2c1=O (configuration not stated),n,n,n,n,x,x,
CCOC(=O)/C(=N\Nc1cccc(Cl)c1)Sc1nnc(-c2ccc(OC)cc2)n1C,n,n,22,n,n,n,
CC(C)C(N)c1csc(Nc2nncc3ccccc23)n1 (configuration not stated),x,x,20,n,n,n,
Cc1cccc(NC(=O)CSc2nc3nc4c(cc3c(=O)n2-c2ccccc2)CCCC4)c1,n,n,n,n,x,x,
COc1ccc(NC(=O)c2cc(-c3ccc(C)cc3)on2)cc1OC,n,n,n,n,x,x,
O=C(NCc1ccccc1)[C@@H]1CCCN1C(=O)[C@H]1CCCN1C(=O)c1cccc(F)c1,x,x,n,x,x,x,
O=C(O)CC/C(=N/Nc1ccc([N+](=O)[O-])cc1)C(=O)O,n,n,n,n,x,x,
COc1ccc(N/C=C(\C#N)c2ccc(OCCCF)cc2)cc1,n,n,n,n,x,x,
C=CCNC(=O)COc1cc(C)ccc1C,n,n,20,n,n,n,
O=C(CN1C(=O)S/C(=C/c2ccc(N3CCOCC3)cc2)C1=O)N1CCOCC1,n,n,22,n,n,n,
CCN(CC)c1ccc(C=Nc2ccccc2C)c(O)c1,n,n,20,n,n,n,
COc1cccc(N=Nc2ccc(O)c3ncccc23)c1,n,n,25,n,51,14,
CCC(=O)Nc1ccc(C(=O)NCc2ccccn2)cc1,n,n,20,n,n,n,
CCCCOc1ccc(C(=O)N/C(=C\c2cccc([N+](=O)[O-])c2)C(=O)OCCC)cc1,n,n,n,n,x,x,
Cc1ccc2c(c1)c1c3n2CCN(CC#N)C3CCC1 (configuration not stated),n,n,22,n,n,n,
NC(=S)NN=Cc1nccc2c(C(F)(F)C(F)(F)C(F)(F)F)cccc12,x,x,31,n,39,n,535nm interf DR=n
CCOC(=O)Oc1ccc2oc(=O)cc(C)c2c1,n,n,n,n,x,x,
CN1/C(=C/C(=S)NC(=O)C2(C)CC2(Cl)Cl)C(C)(C)c2ccccc21 (configuration not stated),n,n,27,n,n,n,
COC(=O)c1ccc2c(c1)C(C)(C)C(/C=C/c1ccc(O)cc1)=[N+]2C,n,n,n,n,x,x,
CCOC(=O)[C@H]1[C@H]2COc3cc(OC)ccc3[C@@H]2N2C(=O)c3cc(F)ccc3NC(=O)[C@@]12C,n,n,31,n,n,n,
SMILES,Efflux pump inh,Mot1-301 SUMO,sPLA2-III inh,SKN-1 inh,sPLA2 confirm,535nm interf,others
O=C(CN(C1CC1)S(=O)(=O)c1ccc(S(=O)(=O)N2CCCCCC2)cc1)Nc1ccccc1,n,n,n,n,x,x,
CCOc1ccc(Nc2nc(Cc3nnc(SCC(N)=O)o3)cs2)cc1,n,n,n,n,x,x,
N#CCCN1CCCc2cc(N=Nc3ccc(C(F)(F)F)cc3)ccc21,n,n,23,n,24,8.4,
C/C(=N\NC(=S)NC(C)C)c1cccc([N+](=O)[O-])c1,n,n,20,n,22,n,
CCNC(=O)c1cc2c(c(-c3cccc(-c4cncnc4)c3)n1)[C@@H](CCO)N(C(C)=O)C2,x,x,21,n,n,n,
CC1(C(=O)NS(=O)(=O)Cc2ccccc2)CCN1C(=O)CCc1ccccc1 (configuration not stated),x,x,n,n,x,x,
COc1ccc(C(=O)NC(=S)Nc2cccc(NC(=O)c3ccco3)c2)cc1[N+](=O)[O-],n,n,28,n,n,n,
COc1ccc(C2CC(=O)Nc3cc(OC)c(OC)cc32)cc1 (configuration not stated),x,x,21,n,n,n,
O=C(CC(c1ccccc1)c1ccccc1O)NCc1ccccc1 (configuration not stated),n,n,n,n,x,x,
CC(C)OC(=O)c1cc2ccccc2[nH]1,n,n,n,n,x,x,
CCn1c(NC(=O)C2CCCCC2)nc2ccccc21,n,n,n,n,x,x,
COc1cc(-c2n[nH]c(=S)n2-c2cccc(C(F)(F)F)c2)cc(OC)c1OC,n,n,26,n,25,n,
Cc1ccc(NC(=S)NNC(=O)c2ccccc2O)c(C)c1,n,n,49,n,37,n,535nm interf DR=n
Cc1cc(C(=O)NNC(=S)Nc2ccccc2)nn1C,n,n,29,n,23,n,
CC(=O)c1c(C)[nH]c(C(=O)NNC(=O)COc2cc(C)cc(C)c2)c1C,x,x,n,n,x,x,
COc1ccc(S(=O)(=O)Nc2ccc(S(=O)(=O)Nc3nccs3)cc2)cc1,n,n,n,n,x,x,
Cc1ccc(S(=O)(=O)Nc2cccc(-c3ccc(N4CCCCCC4)nn3)c2)cc1C,n,n,n,n,x,x,
Cc1ccc(-c2ccc(/C=N/n3cnnc3)o2)cc1Cl,n,n,n,n,x,x,
S=c1[nH]nc(-c2ccc3c(c2)OCO3)n1-c1ccccc1,n,n,25,n,23,n,
NCCOc1ccccc1-c1ccccc1,n,n,n,n,x,x,
COc1cc(/C=C2\Oc3cc(O)ccc3C2=O)ccc1O,n,n,n,n,x,x,
Cc1onc(-c2c(F)cccc2Cl)c1C(=O)N1CCc2ccccc2C1,n,n,n,n,x,x,
Cc1cc(NS(C)(=O)=O)c(=O)n(Cc2cccc(C(F)(F)F)c2)c1,x,x,21,n,n,n,
CC1CCCN(C(=S)Nc2ccc3nc4n(c(=O)c3c2)CCCCC4)C1 (configuration not stated),n,n,27,n,n,n,
COc1ccc(NC(=O)CSc2ccc3nnc(-c4ccccn4)n3n2)c(OC)c1,n,n,n,n,x,x,
SMILES,Efflux pump inh,Mot1-301 SUMO,sPLA2-III inh,SKN-1 inh,sPLA2 confirm,535nm interf,others
COc1ccc(C(=O)NC(=S)Nc2ccc(NC(=O)c3ccco3)cc2)cc1[N+](=O)[O-],n,n,n,n,x,x,
CCOc1ccc2nc(Cl)c(C3CC(c4ccco4)=NN3S(=O)(=O)c3ccccc3)cc2c1 (configuration not stated),n,n,29,n,n,n,
CCCn1c(SC(C)C(=O)NCC2CCCO2)nc2sc3c(c2c1=O)CCC3 (configuration not stated),n,n,n,n,x,x,
CCN(CC)c1ccc(/C=N/NC(=S)NCc2ccccc2)c(O)c1,n,n,36,n,25,11,
C[C@H](O)[C@@H]1C(=O)N2CCc3c([nH]c4c(-c5ccccc5)cccc34)[C@@H]2C[C@@H]1N(C)C(=S)NCCc1ccccc1,x,x,n,x,x,x,
O=C(CN1C(=O)NC2(CCCCCCC2)C1=O)NC1CCCc2ccccc21 (configuration not stated),n,n,n,n,x,x,

# Assay outcomes from PubChem.
